FLuc modulator: counter-screen for miR-21 project: firefly luciferase inhibitors or activators; purified FLuc, Km substrates, luminescence inhibition; Potency, µM (top dose mostly 57.5 µM), without a hit: at the top dose activity change, negative = inhibition, most hits filed as inhibitors; actives 6.9% (n = 360,000); AID 588342;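 note: plate controls were vehicle for no effect and reference inhibitor for full effect; nearly all actives have a fitted effect of over 55% in size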
Target sequence (P08659 whole entry, looked up): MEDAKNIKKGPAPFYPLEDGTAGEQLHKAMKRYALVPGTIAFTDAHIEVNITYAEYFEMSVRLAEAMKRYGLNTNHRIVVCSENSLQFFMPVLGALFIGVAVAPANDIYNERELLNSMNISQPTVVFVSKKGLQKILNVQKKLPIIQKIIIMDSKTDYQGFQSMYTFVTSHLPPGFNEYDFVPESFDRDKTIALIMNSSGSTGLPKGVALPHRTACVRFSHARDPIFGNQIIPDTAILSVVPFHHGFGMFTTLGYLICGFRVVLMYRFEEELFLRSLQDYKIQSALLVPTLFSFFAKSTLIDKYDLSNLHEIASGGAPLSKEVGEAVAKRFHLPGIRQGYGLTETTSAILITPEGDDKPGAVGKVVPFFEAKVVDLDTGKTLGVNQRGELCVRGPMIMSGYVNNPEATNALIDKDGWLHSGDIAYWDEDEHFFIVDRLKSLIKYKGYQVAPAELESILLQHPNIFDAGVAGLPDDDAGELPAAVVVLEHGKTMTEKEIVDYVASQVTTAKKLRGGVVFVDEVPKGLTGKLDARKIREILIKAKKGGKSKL
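Purified P. pyralis luciferase (10nM final) with 10uM D-luciferin and 10uM ATP (Km levels) in 50mM Tris acetate pH 7.5, 10mM Mg acetate, 0.01% Tween-20, 0.05% BSA; qHTS 6-point titration, ~60 µM downward; luminescence read.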
NPC1 promoter act: NPC1 promoter activation | AID 485313 | Huh7 NPC1 promoter luciferase reporter, 24 h | actives 2.4% (n = 320,000) | Potency, µM (top dose mostly 9.22 µM), inactives show at the highest dose activation, most hits filed as activators; note: % of control where 0% means no effect; nearly all actives have a fitted effect of over 60% in size
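Stable NPC1-promoter luciferase Huh7 line; cpd (DMSO) 24 h, 37 °C, 5% CO2; Amplite luciferase reagent 10 min RT; luminescence readout. qHTS format.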
Rab9 promoter act: activators of Rab9 promoter; Huh7 Rab9 promoter-luciferase reporter, luminescence, 24 h; Potency, µM (series often up to 9.22 µM), without a hit: top-dose activation, negative = inhibition, hits mostly activators; actives 2.8% (n = 320,000); AID 485297; note: % of control where 0% means no effect; nearly all actives have a fitted effect of over 60% in size
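Steps: seed 1500 Huh7 Rab9-luc cells per well, rest 2 h at 37 °C; add compound in DMSO; incubate 24 h; add luciferase reagent, 10 min ambient; read luminescence.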
SMN2 splice enh: increases expression of the SMN2 splice variant. Potency, µM (top dose mostly 46.1 µM), inactives show at the top dose activity change, positive = activation, actives largely listed as activators. actives 2.8% (n = 210,000). HEK293 SMN2-luciferase splicing reporter, luminescence, 30-36 h; note: % of control where 0% means no effect; nearly all actives have a fitted effect of over 55% in size
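HEK293 cells carry an SMN2 […]–luciferase reporter in which exon 7 inclusion puts luciferase in frame. Cells were plated 10-12 h before compound addition, then incubated 30-36 h at 37C. ONE-Glo luminescence was read; sodium butyrate at 4.5 mM final served as control.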
ELG1 genotox: induces genotoxicity in HEK293T cells with luciferase-tagged ELG1; HEK293T ELG1-luciferase reporter, luminescence, 16 h; Potency, µM (top dose mostly 46 µM), for inactives: at the highest dose activity change, positive = activation, usual class: activators; actives 1.3% (n = 330,000); note: % of control where 0% means no effect; nearly all actives have a fitted effect of over 60% in size
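After overnight (16 hr) compound treatment at 37 °C, ELG1-luciferase HEK293T cells were lysed with ONE-Glo; luminescence quantified 30 min later at room temperature.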
Luc counter: blocks Kinase-Glo luciferase, a counter-screen artifact | Q27757 | Kinase-Glo luciferase, ATP luminescence, 8 min | Potency, µM (titrated, usually from 38.3 µM), for inactives: top-dose activity change, negative = inhibition, actives largely listed as inhibitors | actives 0.28% (n = 200,000) | AID 1379; note: % is set by controls: 0 for no effect and ±100 for the full control effect; nearly all actives have a fitted effect of over 60% in size
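Substrate mix (final 50 mM imidazole pH 7.2, 50 mM KCl, 7 mM MgCl2, 10 uM ATP, 0.01% Tween 20, 0.05% BSA) plus pin-tool compound, then Kinase-Glo detection mix; 8 min ambient, luminescence read.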
The depositor's hits bear a star; ? = inconclusive; nt = no result given; [ ] = another dose, or the depositor's remark. Hits are enriched below; roughly 7.3% of the tested compounds scored in any of these assays. Calls come from the whole dose curve; as a rule, active = well fitted curve in the direction sought with a large enough effect; inconclusive = small, poorly fitted or top-dose-only effect, or another doubt; inactive = no such curve, though single readings can be large; an effect the other way counts as inactive or inconclusive. Potency is the fitted concentration of half-maximal effect.

SMILES	FLuc modulator	NPC1 promoter act	Rab9 promoter act	SMN2 splice enh	ELG1 genotox	Luc counter
Clc1cccc2sc(N3CCCCC3)nc12	23.9µM*	29.2%	?	?	23.1µM*	-1.2%
C[C@@]12CCC[C@H]1C1CC[C@H]3C[C@H](O)CC[C@]3(C)C1CC2 (some centres not stated)	nt	nt	nt	-3.1%	nt	nt
Cc1ccc(CNC(=O)c2cn(C)c3ccc(S(=O)(=O)N4CCC(C)CC4)cc3c2=O)cc1	-6.1%	nt	nt	-1.6%	nt	nt
CCC(C)(C)NC(=S)Nc1ccc(-c2nc3ccc(C)cc3s2)cc1	2.69µM*	4.47µM*	2.82µM*	28.1%[1.84 µM]	9.2µM*	-2.7%
O=C(NCCc1ccccc1)c1ccc(-c2ccc(F)cc2)o1	21.3µM*	-6.0%	0.7%	4.9%	-0.1%	2.4%
CCOc1ccc(N(CC(=O)Nc2ccc(OC)cc2)S(C)(=O)=O)cc1	?	?	?	11.5%	?	-3.9%
O=C(Nc1ccc2nn(-c3ccccc3)nc2c1)c1ccc2c(c1)OCO2	-15.4%	-1.6%	-3.5%	4.3%	8.8%	-1.6%
O=C(Nc1ccc2c3c(cccc13)CC2)c1ccc(Br)o1	19µM*	18.9%	28.6%	2.2%	?	-6.9%
Cc1ccc(-c2csc3nc(-c4ccncc4)[nH]c(=O)c23)cc1	-16.3%	-17.0%	-25.0%	nt	0.9%	nt
O=C(OCC(=O)c1ccc[nH]1)C1=COCCO1	-12.9%	-1.8%	1.1%	nt	3.7%	nt
Cc1ccc(N2C(=O)N(CC(=O)C(C)(C)C)c3ccccc3S2(=O)=O)cc1C	-5.0%	nt	nt	nt	nt	nt
O=C(CSc1ccc(Cl)cc1)N1CCOCC1	3.3%[2.3 µM]	2.1%	25.1%	6.3%	9.8%	1.6%
COc1ccc(-c2csc(=NCCO)n2-c2ccccc2)cc1	19µM*	18.0%	9.2%	nt	12.6%	nt
Cn1c(-c2ccc(C=O)s2)nc2ccccc21	?	-1.9%	1.0%	25.1%	14.6µM*	-14.8%
Cc1c(NC(=O)c2ccc3c(c2)OCO3)cccc1-c1nc2ncccc2o1	?	-1.6%	-0.6%	-25.8%	2.6%	-7.7%
CCOC(=O)c1sc(=NC(=O)c2cccc(C)c2)n(C)c1C	?	?	2µM*	10µM*	?	-4.7%
COc1ccc(Cl)cc1-c1nc(-c2ccncc2)no1	0.5%	28.6%	17.9%	28.2µM*	?	-2.2%
COc1ccc(NCC(=O)N/N=C(\C)c2cc3ccccc3o2)cc1	16.9µM*	8.8%	-2.6%	1.9%	-3.1%	-2.9%
CCCc1ccc(OC(=O)c2sc3ncn(Cc4cccc(F)c4)c(=O)c3c2C)cc1	-3.8%	nt	nt	nt	nt	nt
COc1cc(CCN2C(=O)c3cccc4cccc(c34)C2=O)c(S(=O)(=O)NCCO)cc1OC	13.5µM*	2.7%	0.7%	nt	0.4%	nt
COc1cccc(NC(=O)c2cc3c(=O)n(C)c4ccccc4c3n2C)c1	5.9%	nt	nt	13.6%	nt	nt
COC(=O)c1c(C)[nH]c(C)c1-c1ccccc1Cl	11.4%	-0.9%	1.4%	-13.0%	-0.1%	-6.1%
CN(Cc1ccccc1)Cc1c(F)cccc1F	14.6%	-1.6%	-3.6%	1.41µM*	-4.6%	4.6%
CCCc1ccc(-c2cc(C(=O)NC3=NCCS3)c3ccccc3n2)cc1	0.338µM*	1.12µM*	4.47µM*	nt	?	nt
Cc1ccc(C=C2C(=O)c3ccccc3C2=O)s1	0.849µM*	1.2%	9.5%	16.0%	?	7.08µM*
SMILES	FLuc modulator	NPC1 promoter act	Rab9 promoter act	SMN2 splice enh	ELG1 genotox	Luc counter
O=C(Nc1nnc(-c2ccccc2Cl)o1)c1cccnc1	19µM*	?	?	?	?	-6.2%
O=C(NCCCn1ccnc1)c1cc2c(s1)CCCCC2	16.9µM*	8.2%	7.5%	9.1%	?	4.4%
Cc1cc(C)cc(OCc2ccc(C(=O)O)o2)c1	-18.8%	2.6%	0.7%	?	?	-2.3%
CCOc1ccc(-c2cccc(NS(=O)(=O)c3ccc(Cl)s3)c2)nn1	15.1µM*	nt	nt	nt	nt	nt
O=C(NC(Cc1c[nH]c2ccccc12)C(=O)O)c1ccccc1 (configuration not stated)	2.6%	-3.3%	0.9%	?	4.7%	7.0%
COc1cccc(Nc2nnc(SCn3nnc4ccccc4c3=O)s2)c1	-12.3%	-6.2%	-8.9%	15.9%	-3.5%	8.6%
Cc1cccc(-c2nc(Nc3cccc(O)c3)c3ccccc3n2)c1	?	0.3%	1.2%	nt	-5.7%	nt
Cc1ccccc1C(=O)Nc1ccc2nc3n(c(=O)c2c1)CCCC3	?	11.1%	14.5%	nt	-2.3%	nt
O=S(=O)(Nc1cccc(-c2ccc(N3CCCCC3)nn2)c1)c1ccc(F)cc1F	1.9µM*	nt	nt	nt	nt	nt
CCCc1cc(=O)[nH]c(SCC(=O)Nc2sc3c(c2C#N)CCC(C)C3)n1 (configuration not stated)	26.9µM*	-2.9%	-1.9%	-17.0%	3.5%	-1.5%
COc1ccc2[nH]c3c(Cl)ncnc3c2c1	-17.0%	-0.4%	1.8%	nt	4.3%	nt
CC(=O)N1CCCC1c1nc2ccccc2n1Cc1ccccc1C (configuration not stated)	2.9%	nt	nt	nt	nt	nt
CCc1ccc(NC(=O)c2ccc(F)c(S(=O)(=O)NCCc3ccc(OC)c(OC)c3)c2)cc1	0.0%	nt	nt	nt	nt	nt
CC(/C=C/c1ccccc1)=N/NC(=O)c1cc([N+](=O)[O-])cc([N+](=O)[O-])c1	1.8%	-23.5%	-30.9%	-79.9%	14.5%	-3.3%
COc1cccc(CNC(=O)c2ccc(-c3nc(CS(=O)c4ccccc4)c(C)o3)cc2)c1 (configuration not stated)	-15.7%	nt	nt	nt	nt	nt
CC(=O)Nc1ccc(C(=O)CSc2ncn(-c3ccccc3)n2)cc1	-9.5%	17.7%	19.5%	7.08µM*	?	-3.3%
O=C(NCCc1cccc(Cl)c1)c1ccc2c(c1)OCO2	1.51µM*	0.316µM*	0.447µM*	nt	2.59µM*	nt
CCCN(C(=O)c1coc(=O)c2ccccc12)c1ccccc1C	-1.2%	nt	nt	-0.1%	nt	nt
Cc1cc2c(cc1S(=O)(=O)N(CCN(C)C)Cc1ccccc1)OCC(=O)N2	-1.9%	nt	nt	nt	nt	nt
COc1ccc(CCNCc2c(C(=O)O)c(C)n(Cc3cccc(Cl)c3)c2C)c(OC)c1OC	-1.5%	nt	nt	2.0%	nt	nt
NC(=S)NCCCC(N)C(=O)O (configuration not stated)	nt	nt	nt	-12.6%	nt	-2.2%
CC(C)(C)c1ccc(C(=O)Nc2cccc(S(=O)(=O)NC3=NCCC3)c2)cc1	0.135µM*	2.51µM*	?	nt	2.7%	nt
Cc1cc(=O)oc2cc(NC(=O)c3c(Cl)cnn3C)ccc12	-6.0%	29.9%	22.7%	nt	?	nt
CC(C)N(Cc1ccccc1)C(=O)c1cc2ccc3cccnc3c2[nH]1	19µM*	nt	nt	nt	nt	nt
O=C1C(Cl)=C(Sc2nnc3c4ccccc4c4ccccc4c3n2)C(=O)c2ccccc21	nt	nt	nt	-1.1%[9.22 µM]	nt	-6.1%[7.66 µM]
CC(C)(C)NCc1cccn1-c1sc2c(c1C#N)CCCC2	1.5%	0.1%	0.2%	-16.4%	-5.3%	-0.4%
